Screening results as filed in PubChem.
PPARg SRC3 recr: PPARgamma agonists recruiting SRC-3 coactivator, primary screen, biochemical | AID 731, 2007 | biochemical PPARgamma/SRC-3 coactivator recruitment assay | hit rate 0.26% among 200,000 | activation, % at 8 µM | Peroxisome proliferator-activated receptor gamma (Homo sapiens), P37231; in the data active = activation above about 23%;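 note: 0% = DMSO and 100% = reference agonist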
SRC3 TRFRET art: TR-FRET detection interference compounds, artefact control for PPARgamma SRC-3 recruitment agonists, biochemical, TR-FRET ratio | TR-FRET artefact counter-screen, PPARgamma/SRC-3 format; active compounds read high | TR-FRET ratio at 8 µM | hit rate 0.39% among 99,000 | AID 1048, 2008; in the data active = TR-FRET ratio above about 2000
SRC2 TRFRET art: TR-FRET signal artefacts, primary screen, artefact control for PPARgamma SRC-2 agonist project, biochemical. TR-FRET ratio at 8 µM. hit rate 0.4% among 200,000. TR-FRET artefact counter-screen; active compounds read high; in the data active = TR-FRET ratio above about 2000
PPARg SRC2 recr: agonists of PPARg-SRC-2 recruitment, primary screen, biochemical, HTS | PPARgamma LBD-SRC-2 recruitment | activation, % at 8 µM | hit rate 0.34% among 200,000 | AID 1032, 2008;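 note: 0% = vehicle and 100% = reference agonist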
PPARg SRC-1 ag: PPARgamma agonists recruiting SRC-1 coactivator, primary screen, biochemical | PPARgamma-SRC-1 coactivator recruitment biochemical assay | activation, % at 8 µM | hit rate 0.41% among 200,000 | AID 631, 2007; in the data active = activation above about 19%;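 note: 0% = DMSO and 100% = reference agonist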
SRC1 TRFRET art: TR-FRET detection interference compounds, primary screen, artefact control for PPARgamma SRC-1 recruitment agonists, biochemical, TR-FRET emission ratio; TR-FRET detection artefact counter-screen; active compounds read high; hit rate 0.34% among 99,000; TR-FRET ratio at 8 µM; in the data active = TR-FRET ratio above about 2300
PPARg SRC2 conf: agonists of PPARgamma SRC-2 coactivator recruitment, confirmation, biochemical, HTS; shares compounds with PPARg SRC3 recr; hit rate 52% among 790; activation, % at 8 µM; biochemical SRC-2 recruitment by PPARgamma;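 note: 0% = vehicle alone and 100% = reference agonist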
PPARg SRC1 ag: PPARgamma agonists recruiting SRC-1 coactivator, confirmation, biochemical; AID 1300, 2008; shares compounds with PPARg SRC3 recr; activation, % at 8 µM; PPARgamma–SRC-1 coactivator recruitment biochemical assay; hit rate 43% among 790; in the data active = activation above about 20%;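 note: 0% = vehicle wells and 100% = reference agonist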
PPARg SRC3 ag: PPARgamma-driven SRC-3 coactivator recruitment agonists, confirmation, biochemical. biochemical PPARgamma-SRC-3 coactivator recruitment, agonist mode. shares compounds with PPARg SRC3 recr. activation, % at 8 µM. hit rate 29% among 790; in the data active = activation above about 24%;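 note: 0% = vehicle wells and 100% = reference agonist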
Target sequence (P37231 whole entry, looked up): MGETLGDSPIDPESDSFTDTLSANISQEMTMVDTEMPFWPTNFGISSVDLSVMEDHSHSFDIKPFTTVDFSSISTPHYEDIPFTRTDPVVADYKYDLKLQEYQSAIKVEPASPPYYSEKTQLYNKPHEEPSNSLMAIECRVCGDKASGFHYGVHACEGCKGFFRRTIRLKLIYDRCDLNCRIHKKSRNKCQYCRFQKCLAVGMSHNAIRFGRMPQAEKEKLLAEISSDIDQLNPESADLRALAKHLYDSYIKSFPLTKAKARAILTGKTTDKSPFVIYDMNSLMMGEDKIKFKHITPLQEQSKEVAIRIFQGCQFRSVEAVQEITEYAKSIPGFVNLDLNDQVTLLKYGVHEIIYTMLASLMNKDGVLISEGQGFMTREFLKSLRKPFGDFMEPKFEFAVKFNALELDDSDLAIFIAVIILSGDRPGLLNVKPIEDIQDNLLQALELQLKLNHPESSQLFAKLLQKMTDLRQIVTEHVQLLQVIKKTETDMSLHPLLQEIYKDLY
Target sequence (Q9Y6Q9 whole entry, looked up): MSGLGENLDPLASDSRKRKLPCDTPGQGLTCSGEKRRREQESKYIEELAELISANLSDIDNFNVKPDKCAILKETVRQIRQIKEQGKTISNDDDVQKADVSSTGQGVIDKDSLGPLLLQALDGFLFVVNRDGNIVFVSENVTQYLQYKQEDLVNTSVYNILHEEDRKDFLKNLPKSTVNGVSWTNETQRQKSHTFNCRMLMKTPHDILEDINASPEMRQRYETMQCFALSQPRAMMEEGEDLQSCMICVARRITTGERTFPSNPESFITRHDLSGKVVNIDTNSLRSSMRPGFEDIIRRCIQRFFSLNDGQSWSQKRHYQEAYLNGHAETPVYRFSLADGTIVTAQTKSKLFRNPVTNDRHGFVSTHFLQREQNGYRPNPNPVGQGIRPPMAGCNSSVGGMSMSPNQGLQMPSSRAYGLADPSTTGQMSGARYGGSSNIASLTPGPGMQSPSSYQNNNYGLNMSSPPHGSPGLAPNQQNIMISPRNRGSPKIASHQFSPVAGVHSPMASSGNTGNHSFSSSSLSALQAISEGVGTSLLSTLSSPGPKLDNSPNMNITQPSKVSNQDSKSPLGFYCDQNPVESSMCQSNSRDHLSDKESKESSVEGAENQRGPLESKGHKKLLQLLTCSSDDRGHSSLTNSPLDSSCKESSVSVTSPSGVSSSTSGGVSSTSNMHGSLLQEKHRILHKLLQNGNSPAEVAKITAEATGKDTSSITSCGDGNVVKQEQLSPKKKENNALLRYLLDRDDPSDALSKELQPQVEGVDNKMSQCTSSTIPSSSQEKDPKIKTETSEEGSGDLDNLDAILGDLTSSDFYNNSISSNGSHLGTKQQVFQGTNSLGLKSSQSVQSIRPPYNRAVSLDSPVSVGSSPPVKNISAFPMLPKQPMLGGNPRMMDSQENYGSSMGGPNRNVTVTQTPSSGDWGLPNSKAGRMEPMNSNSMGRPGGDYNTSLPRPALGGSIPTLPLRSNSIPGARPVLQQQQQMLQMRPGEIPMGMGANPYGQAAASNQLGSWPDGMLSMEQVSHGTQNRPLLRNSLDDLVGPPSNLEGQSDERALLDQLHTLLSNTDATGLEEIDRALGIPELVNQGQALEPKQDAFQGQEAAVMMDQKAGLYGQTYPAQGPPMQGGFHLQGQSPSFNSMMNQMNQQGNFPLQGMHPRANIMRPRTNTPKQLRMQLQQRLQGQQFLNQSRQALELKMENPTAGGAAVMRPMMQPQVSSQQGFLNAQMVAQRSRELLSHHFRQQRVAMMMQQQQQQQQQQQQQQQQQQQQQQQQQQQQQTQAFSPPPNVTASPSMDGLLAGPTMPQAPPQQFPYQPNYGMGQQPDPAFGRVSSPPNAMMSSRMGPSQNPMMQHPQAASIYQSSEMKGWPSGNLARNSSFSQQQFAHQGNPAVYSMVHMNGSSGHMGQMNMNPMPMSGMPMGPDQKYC
* hit, by the source's call; x = no result shown. Most compounds without a hit are left out; they make up all but 0.9% or so of the library. Cut-off read from the data, not from the text of the source, unless noted: active = activation above about 22%; inactive = the rest.

SMILES	PPARg SRC3 recr	SRC3 TRFRET art	SRC2 TRFRET art	PPARg SRC2 recr	PPARg SRC-1 ag	SRC1 TRFRET art	PPARg SRC2 conf	PPARg SRC1 ag	PPARg SRC3 ag
CCn1c(SCC(=O)Nc2cc3oc4ccccc4c3cc2OC)nnc1-c1cccs1	11.6	x	1548	25.9*	5.4	x	4.8	0.0	2.2
Cc1cc(S(=O)(=O)NCC(C)C)ccc1OCC(=O)NCc1ccco1	4.4	1699	1603	4.0	0.6	1844	x	x	x
COc1cccc(C(=O)N=c2sc3cc(S(C)(=O)=O)ccc3n2C)c1	16.3	1660	1798	19.1	26.8*	1973	13.6	6.4	4.4
CN(C)c1ccc(-c2nn3c(-c4ccc(Cl)cc4Cl)nnc3s2)cc1	-3.1	1563	1484	5.4	3.1	1837	x	x	x
O=C1NC(=S)S/C1=C\c1ccc(SCc2ccco2)o1	14.4	1738	1647	33.0*	21.2*	1829	2.5	6.0	2.3
O=C1CC(Sc2nnc(-c3ccccc3)o2)C(=O)N1c1ccccc1 (stereo unspecified)	31.2*	x	1657	39.1*	19.8*	x	28.2*	21.2*	15.7
COc1ccccc1-c1cc(N)n[nH]1	9.3	x	1458	-7.6	6.9	x	x	x	x
N#CC1=C2SCN(Cc3ccccc3)CN2C(=O)CC1c1cccs1 (stereo unspecified)	25.7*	x	2063*	23.4*	13.3	x	22.7*	14.6	15.3
COc1cc(C(=O)NCCC(C)C)ccc1OCc1ccc(Cl)cc1Cl	46.5*	1559	1605	14.5	48.0*	1879	17.8	45.4*	38.1*
COc1ccc(CSCC(=O)N/N=C/c2ccc(OCC(=O)NCc3ccco3)cc2)cc1	4.6	x	1647	-0.7	6.9	x	x	x	x
C=CCn1c(-c2csc(-c3ccc(OC)c(OC)c3)n2)n[nH]c1=S	12.6	1975	2116*	23.0*	10.8	2209	19.6	14.8	14.1
Cc1onc(-c2c(F)cccc2Cl)c1C(=O)Nc1nnc(-c2ccccc2)s1	26.2*	x	1659	7.6	15.9	x	26.1*	24.5*	17.2
C=CCOC(=O)c1c(C)nc2cc3c(cc2c1C)OCO3	2.7	1782	1371	4.7	5.4	1839	x	x	x
Cc1onc(-c2ccccc2Cl)c1C(=O)Nc1nnc(-c2ccc(Br)cc2)s1	25.2	x	2175*	27.5*	29.1*	x	31.9*	18.0	20.2
COc1ccc(N2CCN(Cc3nc(N)nc(Nc4ccccc4OC)n3)CC2)cc1	2.4	x	1569	9.5	2.0	x	x	x	x
Cc1nn(C)c(C)c1/C=C/C(=O)c1ccc(Cl)cc1Cl	1.3	1555	1944	8.9	3.4	1675	x	x	x
COc1ccc(Cc2c(O)nc(SCC(=O)NC(C)(C)C)[nH]c2=O)cc1	3.6	1732	1449	-0.3	-0.2	1685	x	x	x
CCOC(=O)c1cc(Br)c(=O)n2ccccc12	32.5*	x	2044*	39.0*	32.3*	x	17.0	15.7	11.8
O=C(N=Nc1c(O)n(Cc2ccccc2)c2ccccc12)c1ccc(O)cc1	4.7	1586	1573	9.0	-1.7	2013	x	x	x
CCOc1ccc(NC(=S)C(C#N)=C2N(C)c3ccccc3N2C)cc1	-0.4	1702	1563	17.7	22.8*	1817	0.1	-1.4	3.5
Cc1c(N=Cc2nc3ccccc3n2C)c(=O)n(-c2ccccc2)n1C	4.8	x	1578	2.3	7.3	x	x	x	x
CCOC(=O)C1=NNC2(c3ccc(Cl)cc3)C(=O)N(c3ccc(C)cc3)C(=O)C12 (stereo unspecified)	0.3	1603	1593	0.8	5.7	2006	x	x	x
CCOC(=O)CSc1c(-c2cccs2)[nH]c2ccccc12	13.9	1749	1827	24.7*	13.3	1981	32.0*	23.1*	18.9
CCOC(=O)C1(Cc2ccc(Cl)cc2)CCN(C(=O)CCc2ccncc2)CC1	1.4	1537	1532	2.0	0.1	1689	x	x	x
Cc1cccc(NC(=O)CSc2ncnc3c2oc2ccccc23)c1	13.9	x	1711	19.2	10.9	x	x	x	x
SMILES	PPARg SRC3 recr	SRC3 TRFRET art	SRC2 TRFRET art	PPARg SRC2 recr	PPARg SRC-1 ag	SRC1 TRFRET art	PPARg SRC2 conf	PPARg SRC1 ag	PPARg SRC3 ag
CCOC(=O)c1c(C)[nH]sc1=S	70.3*	x	2727*	58.4*	40.5*	x	33.4*	20.6*	24.9*
CC(=O)NC(Cc1ccccc1C)C(=O)NC1CCN(C(=O)c2cccc(C)c2)CC1 (stereo unspecified)	2.2	1790	1668	2.6	5.6	1779	x	x	x
CCC(C)C(=O)Nn1c(C2CC2)nc2cc(OC)c(OC)cc2c1=O (stereo unspecified)	-0.6	1435	1500	-4.5	4.6	1598	x	x	x
CCn1c(=O)cc(SCC(=O)NCCCN2CCN(c3ccc(F)cc3)CC2)c2ccccc21	101.4*	x	3656*	80.7*	87.4*	x	38.2*	23.4*	25.4*
COCc1cc(C)nc2sc3c(=O)oc(C)nc3c12	3.3	x	1809	12.6	19.5*	x	6.8	1.6	1.4
CCCCSc1cnn(-c2ccccc2)c(=O)c1SCCCC	44.7*	x	1992*	27.9*	23.6*	x	39.7*	23.6*	25.6*
CC(=O)c1cc(NC(=O)c2ccc(Cl)cc2)c(=O)oc1/C=C/N(C)C	11.7	x	1524	6.0	19.7*	x	11.6	7.6	8.7
CCOc1ccccc1-c1c2cc(O)c(=O)cc-2oc2cc(O)c(O)cc12	5.8	1809	1524	16.6	3.8	1827	x	x	x
CNC(=S)N1N=C(c2ccc(OC)cc2)CC1c1ccc(Cl)cc1Cl (stereo unspecified)	15.8	3446*	2360*	7.3	22.1*	3403*	18.2	12.4	12.2
CC(C)(C)NC(=O)C(=O)NNC(=O)c1cccc(F)c1	7.4	1600	1581	2.7	8.3	1950	x	x	x
Cc1nc2ccc(-c3nc4cc(N)ccc4o3)cc2[nH]1	18.1	x	1816	15.8	21.4*	x	9.6	8.9	7.8
CN1C(=O)/C(=C/C=C2\SCCN2C)N(C)C1=S	19.8	1670	1893	5.3	23.2*	1709	13.4	11.7	11.7
Cc1ccc(-c2cc(-c3n[nH]c(=S)o3)c3ccccc3n2)cc1	9.8	1989	1695	4.5	10.5	2257	x	x	x
